# The panel holds about 83,000 compounds, 20% with a hit somewhere; the sample as a whole holds those more often.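 Single-concentration screen, 48 h exposure, 96-well plates. Endpoint: percent growth. Below 10 = active.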 Values without a mark were called inactive. The source made the active and inactive calls.
# Tests used:
# Assay in all cases: NCI-60 one-dose screen, 48 h (100 = growth as untreated, 0 = no growth, -100 = all killed)
# HCT-15 colon = settings: 10 µM unless noted
# HT29 colon = settings: 10 µM unless noted
# SNB-75 CNS = settings: 10 µM unless noted
# SNB-19 CNS = settings: 10 µM unless noted
# U251 CNS = settings: 10 µM unless noted
# PC-3 prostate = settings: 10 µM unless noted
# SK-MEL-5 melanoma = settings: 10 µM unless noted
# UACC-62 melanoma = settings: 10 µM unless noted
# LOX IMVI melanoma = settings: 10 µM unless noted
# SK-MEL-28 melanoma = settings: 10 µM unless noted
# SK-MEL-2 melanoma = settings: 10 µM unless noted
# EKVX NSCLC = settings: 10 µM unless noted
# SN12C renal = settings: 10 µM unless noted
# UO-31 renal = settings: 10 µM unless noted
# TK-10 renal = settings: 10 µM unless noted
# ACHN renal = settings: 10 µM unless noted
# CAKI-1 renal = settings: 10 µM
# CCRF-CEM leukemia = settings: 10 µM unless noted
# MOLT-4 leukemia = settings: 10 µM unless noted
SMILES,growth (HCT-15 colon),growth (HT29 colon) [%],growth (SNB-75 CNS),growth (SNB-19 CNS) [%],growth (U251 CNS),growth (PC-3 prostate) [%],growth (SK-MEL-5 melanoma) [%],growth (UACC-62 melanoma) [%],growth (LOX IMVI melanoma),growth (SK-MEL-28 melanoma) [%],growth (SK-MEL-2 melanoma),growth (EKVX NSCLC) [%],growth (SN12C renal) [%],growth (UO-31 renal),growth (TK-10 renal) [%],growth (ACHN renal) [%],growth (CAKI-1 renal),growth (CCRF-CEM leukemia) [%],growth (MOLT-4 leukemia) [%]
O=c1[nH]c(CCl)nc2c1cnn2-c1ccccc1,99.9%,115,93.6%,96.4,103%,105,99,96.2,-38.5% (active),107,-89.8% (active),100,99.8,-20.9% (active),154,96.7,97.6%,101,104
CSc1ccc(/C(=N/N=C(N)N)c2ccccc2)cc1,12.4%,17,6.66% (active),29,29.2%,35.4,17.7,44,13%,65.5,58.7%,48.1,27.9,35.1%,63.9,28.6,42%,10.6,22.3
CCOc1c(C#N)c(Nc2ccc(S(N)(=O)=O)cc2)c(C#N)c2nnc(C)n12,105%,107,91%,101,108%,85.4,97.8,91.8,95.6%,110,101%,90.5,98.1,78.4%,125,90.2,88.7%,104,104
COc1cc(C(=O)C[n+]2ccc3ccccc3c2)cc(OC)c1OC,98%,95.2,90%,93.5,98.3%,88.8,99.8,91.4,97.4%,106,102%,98.6,90.4,94.2%,112,106,92.6%,97,106
CCOC(=O)c1c(NCC(=O)Nc2ccc(Br)cc2)sc2c1CCCC2,-14.2% (active),25.7,46.2%,56.7,-6.08% (active),55,39.8,46.9,4.11% (active),67.6,68.7%,76,18.2,54.3%,81.4,14.8,27%,18.2,16.8
C=C(C)[C@@H]1CC[C@]2(C(=O)NCCCN(CCC#N)CCC#N)CC[C@]3(C)[C@H](CC[C@@H]4[C@@]5(C)CCC(=O)C(C)(C)[C@@H]5CC[C@]43C)[C@@H]12,96.4%,106,99.9%,88.9,97.7%,93.1,99.1,88.3,99.3%,104,102%,104,94.3,95.1%,101,99.9,75%,103,88.1
CN1CCN(c2ccc3c(c2)nc(NNC(=O)c2ccncn2)c2cccn23)CC1,25.1%,32.7,61.9%,35.1,34%,46.5,13.7,22.2,11.4%,28.3,31.5%,22.4,29.1,13%,43.1,12.5,6.41% (active),15.3,10.4
CCOC(=O)c1c(NC(=O)c2ccc(C(C)(C)C)cc2)sc2cc(OCCN3CCCCC3)ccc12,22.3%,24.3,94.7%,55.6,45.3%,76.2,96.9,102,-74.4% (active),104,98.6%,87.5,78.1,74.5%,112,93,84.2%,56.2,72.3

# Reference: PubChem BioAssay (NCI)
